{"source": "the supplement of paper PMC9492666", "note": "Counter-ions that a name gives are not always drawn.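 Throughout, for relative cell viability, compound + RSL3, vs DMSO: breast cancer cell viability read out with the CCK-8 kit after co-treatment of each compound with the ferroptosis inducer RSL3.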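 Throughout, for relative cell viability, compound alone, vs DMSO: viability read out with the CCK-8 kit in 96-well plates, screening a set of 303 compounds acting on lipid metabolism targets.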", "data": [{"system": "HCC1937", "assay": "relative cell viability, compound alone, vs DMSO (fraction of DMSO control); higher = less growth inhibition", "conditions": "72 h", "values": [{"smiles": "O=C(CBr)c1ccc(O)cc1", "note": "[PTP Inhibitor I]", "relative cell viability": 1.17}, {"smiles": "O=C(Oc1ccc([N+](=O)[O-])cc1)N1CCN(Cc2cccc(Oc3ccccc3)c2)CC1", "relative cell viability": 0.79}, {"smiles": "C/C=C/c1cc(OC)c(OC)cc1OC", "note": "[alpha-Asarone]", "relative cell viability": 0.855}, {"smiles": "O=C(NCCN1CCC2(CC1)C(=O)NCN2c1ccccc1)c1ccc2ccccc2c1", "relative cell viability": 0.491}, {"smiles": "CCc1c(C(=O)C(N)=O)c2c(OCC(=O)O)cccc2n1Cc1ccccc1", "note": "[Varespladib]", "relative cell viability": 0.797}]}, {"system": "MDA-MB-231", "assay": "relative cell viability, compound alone, vs DMSO (fraction of DMSO control); higher = less growth inhibition", "conditions": "72 h", "values": [{"smiles": "C[C@@H]1C(=O)O[C@H]2[C@H](O)[C@@]34O[C@@H]5OC(=O)[C@H](O)[C@@]56[C@H](C(C)(C)C)[C@H](O)C(OC3=O)[C@]64[C@@]12O", "note": "(stereo not given in full) [Ginkgolide C]", "relative cell viability": 1.08}, {"smiles": "Cc1cc(SCc2sc(-c3ccc(C(F)(F)F)c(F)c3)nc2C)ccc1OCC(=O)O", "relative cell viability": 0.892}, {"smiles": "O=C(Oc1ccc([N+](=O)[O-])cc1)N1CCC(C(O)(c2ccc3c(c2)OCO3)c2ccc3c(c2)OCO3)CC1", "relative cell viability": 0.901}, {"smiles": "C[C@]12CC[C@@H](O)C[C@@H]1CC[C@@H]1[C@@H]2CC[C@]2(C)C(=O)CC[C@@H]12", "note": "[Androsterone]", "relative cell viability": 1.08}, {"smiles": "CCC1=N[C@H]2C[C@@]3(C(=O)N(OC)c4ccccc43)[C@H]3CC1[C@@H]2CO3", "note": "[Humantenmine]", "relative cell viability": 0.978}, {"smiles": "NNC(=O)c1nn(Cc2ccc(Cl)cc2Cl)c2ccccc12", "note": "[Adjudin]", "relative cell viability": 0.757}, {"smiles": "C[C@@]12C[C@@H](c3ccoc3)OC(=O)[C@@H]1CC[C@]1(C)[C@H]2[C@@H]2C=C[C@@]1(O)C(=O)O2", "note": "[Columbin]", "relative cell viability": 1.06}, {"smiles": "O=C1C=CC[C@@H]2[C@H]3CCCN4CCC[C@@H](CN12)[C@@H]34", "note": "[Sophocarpine]", "relative cell viability": 0.906}, {"smiles": "CC(C)=CCC[C@](C)(O)[C@H]1CC[C@]2(C)[C@@H]1[C@H](O)C[C@@H]1[C@@]3(C)CC[C@H](O)C(C)(C)[C@@H]3[C@@H](O[C@@H]3O[C@H](CO)[C@@H](O)[C@H](O)[C@H]3O)C[C@]12C", "note": "[Ginsenoside Rh1]", "relative cell viability": 1.03}, {"smiles": "COc1ccc(CN2CCNCC2)c(OC)c1OC", "note": "[Trimetazidine dihydrochloride]", "relative cell viability": 0.823}, {"smiles": "O=C(CBr)c1ccc(O)cc1", "note": "[PTP Inhibitor I]", "relative cell viability": 0.937}, {"smiles": "O=C(Oc1ccc([N+](=O)[O-])cc1)N1CCN(Cc2cccc(Oc3ccccc3)c2)CC1", "relative cell viability": 0.782}, {"smiles": "C/C=C/c1cc(OC)c(OC)cc1OC", "note": "[alpha-Asarone]", "relative cell viability": 0.976}, {"smiles": "O=C(NCCN1CCC2(CC1)C(=O)NCN2c1ccccc1)c1ccc2ccccc2c1", "relative cell viability": 0.689}, {"smiles": "CCc1c(C(=O)C(N)=O)c2c(OCC(=O)O)cccc2n1Cc1ccccc1", "note": "[Varespladib]", "relative cell viability": 0.842}]}, {"system": "HCC1937", "assay": "relative cell viability, compound + RSL3, vs DMSO (fraction of DMSO control); higher = less growth inhibition", "conditions": "72 h", "values": [{"smiles": "COc1ccc(CN2CCNCC2)c(OC)c1OC", "note": "[Trimetazidine dihydrochloride] + COC(=O)c1ccc([C@H]2c3[nH]c4ccccc4c3C[C@H](C(=O)OC)N2C(=O)CCl)cc1 [RSL3]", "relative cell viability": 0.782}, {"smiles": "O=C(Oc1ccc([N+](=O)[O-])cc1)N1CCN(Cc2cccc(Oc3ccccc3)c2)CC1", "note": "+ COC(=O)c1ccc([C@H]2c3[nH]c4ccccc4c3C[C@H](C(=O)OC)N2C(=O)CCl)cc1 [RSL3]", "relative cell viability": 0.673}, {"smiles": "NNC(=O)c1nn(Cc2ccc(Cl)cc2Cl)c2ccccc12", "note": "[Adjudin] + COC(=O)c1ccc([C@H]2c3[nH]c4ccccc4c3C[C@H](C(=O)OC)N2C(=O)CCl)cc1 [RSL3]", "relative cell viability": 0.557}, {"smiles": "Cc1cc(SCc2sc(-c3ccc(C(F)(F)F)c(F)c3)nc2C)ccc1OCC(=O)O", "note": "+ COC(=O)c1ccc([C@H]2c3[nH]c4ccccc4c3C[C@H](C(=O)OC)N2C(=O)CCl)cc1 [RSL3]", "relative cell viability": 0.59}, {"smiles": "CCc1c(C(=O)C(N)=O)c2c(OCC(=O)O)cccc2n1Cc1ccccc1", "note": "[Varespladib] + COC(=O)c1ccc([C@H]2c3[nH]c4ccccc4c3C[C@H](C(=O)OC)N2C(=O)CCl)cc1 [RSL3]", "relative cell viability": 0.449}, {"smiles": "CC(C)=CCC[C@](C)(O)[C@H]1CC[C@]2(C)[C@@H]1[C@H](O)C[C@@H]1[C@@]3(C)CC[C@H](O)C(C)(C)[C@@H]3[C@@H](O[C@@H]3O[C@H](CO)[C@@H](O)[C@H](O)[C@H]3O)C[C@]12C", "note": "[Ginsenoside Rh1] + COC(=O)c1ccc([C@H]2c3[nH]c4ccccc4c3C[C@H](C(=O)OC)N2C(=O)CCl)cc1 [RSL3]", "relative cell viability": 0.654}, {"smiles": "C/C=C/c1cc(OC)c(OC)cc1OC", "note": "[alpha-Asarone] + COC(=O)c1ccc([C@H]2c3[nH]c4ccccc4c3C[C@H](C(=O)OC)N2C(=O)CCl)cc1 [RSL3]", "relative cell viability": 0.452}, {"smiles": "C[C@]12CC[C@@H](O)C[C@@H]1CC[C@@H]1[C@@H]2CC[C@]2(C)C(=O)CC[C@@H]12", "note": "[Androsterone] + COC(=O)c1ccc([C@H]2c3[nH]c4ccccc4c3C[C@H](C(=O)OC)N2C(=O)CCl)cc1 [RSL3]", "relative cell viability": 0.919}, {"smiles": "O=C(NCCN1CCC2(CC1)C(=O)NCN2c1ccccc1)c1ccc2ccccc2c1", "note": "+ COC(=O)c1ccc([C@H]2c3[nH]c4ccccc4c3C[C@H](C(=O)OC)N2C(=O)CCl)cc1 [RSL3]", "relative cell viability": 0.229}, {"smiles": "C[C@@]12C[C@@H](c3ccoc3)OC(=O)[C@@H]1CC[C@]1(C)[C@H]2[C@@H]2C=C[C@@]1(O)C(=O)O2", "note": "[Columbin] + COC(=O)c1ccc([C@H]2c3[nH]c4ccccc4c3C[C@H](C(=O)OC)N2C(=O)CCl)cc1 [RSL3]", "relative cell viability": 0.564}, {"smiles": "O=C(CBr)c1ccc(O)cc1", "note": "[PTP Inhibitor I] + COC(=O)c1ccc([C@H]2c3[nH]c4ccccc4c3C[C@H](C(=O)OC)N2C(=O)CCl)cc1 [RSL3]", "relative cell viability": 0.674}, {"smiles": "C[C@@H]1C(=O)O[C@H]2[C@H](O)[C@@]34O[C@@H]5OC(=O)[C@H](O)[C@@]56[C@H](C(C)(C)C)[C@H](O)C(OC3=O)[C@]64[C@@]12O", "note": "(stereo not given in full) [Ginkgolide C] + COC(=O)c1ccc([C@H]2c3[nH]c4ccccc4c3C[C@H](C(=O)OC)N2C(=O)CCl)cc1 [RSL3]", "relative cell viability": 0.699}, {"smiles": "O=C1C=CC[C@@H]2[C@H]3CCCN4CCC[C@@H](CN12)[C@@H]34", "note": "[Sophocarpine] + COC(=O)c1ccc([C@H]2c3[nH]c4ccccc4c3C[C@H](C(=O)OC)N2C(=O)CCl)cc1 [RSL3]", "relative cell viability": 0.621}, {"smiles": "O=C(Oc1ccc([N+](=O)[O-])cc1)N1CCC(C(O)(c2ccc3c(c2)OCO3)c2ccc3c(c2)OCO3)CC1", "note": "+ COC(=O)c1ccc([C@H]2c3[nH]c4ccccc4c3C[C@H](C(=O)OC)N2C(=O)CCl)cc1 [RSL3]", "relative cell viability": 0.483}, {"smiles": "CCC1=N[C@H]2C[C@@]3(C(=O)N(OC)c4ccccc43)[C@H]3CC1[C@@H]2CO3", "note": "[Humantenmine] + COC(=O)c1ccc([C@H]2c3[nH]c4ccccc4c3C[C@H](C(=O)OC)N2C(=O)CCl)cc1 [RSL3]", "relative cell viability": 0.585}]}]}
